Some test systems named below: NCI-H23 lung; NCI-H226 lung; HOP-62 NSCLC; HOP-92 NSCLC; NCI-H522 lung; A549/ATCC NSCLC; 786-0 renal; COLO 205 colon; DU-145 prostate; K-562 leukemia; MDA-MB-231 breast; RXF 393 renal; SF-268 CNS; SF-295 CNS; SF-539 CNS; UACC-257 melanoma; M14 melanoma; NCI-H460 lung; MALME-3M melanoma; NCI-H322M lung.
What all share (test): NCI-60 one-dose screen, 48 h (100 = growth as untreated, 0 = no growth, -100 = all killed)
Holding throughout (conditions): 10 µM unless noted

Compounds without any hit were thinned out: in the full panel of roughly 83,000, 20% have a hit.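 The test compound was applied at a single concentration to cells in 96-well plates for 48 hours, and percent growth was recorded.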 Values without a mark were called inactive. Calls of active or inactive are those of the source. Rule for the calls: active = growth percent below 10; inactive = the rest.

`Cc1ccc(N2C(=O)C=CC2=O)cc1`: the growth in the experiment with NCI-H23 lung was 106%; with NCI-H226 lung, 90.9%; with HOP-62 NSCLC, 107%; with HOP-92 NSCLC, 82.9%; with NCI-H522 lung, 74.8%; in the experiment with A549/ATCC NSCLC, 92%. The growth is 99.1% with 786-0 renal; 83.6% with COLO 205 colon; 119% with DU-145 prostate; 0.664% (active) in the experiment on K-562 leukemia; 97.6% in the experiment on MDA-MB-231 breast; 99.7% in the experiment with RXF 393 renal. For the same compound, the growth in the experiment with SF-268 CNS is 106%; in the experiment on SF-295 CNS it was 115%; in the experiment on SF-539 CNS, 112%; in the experiment on UACC-257 melanoma, 103%; in the experiment with M14 melanoma, 101%.

As for `CCCCCCCCCCCC[n+]1ccc2ccccc2c1`, the growth with NCI-H23 lung was -33.4% (active); in the experiment on NCI-H226 lung, 4.19% (active); in the experiment on HOP-62 NSCLC it was -33.2% (active); with NCI-H522 lung, -39.2% (active); with A549/ATCC NSCLC it was 6.68% (active); in the experiment on 786-0 renal, -62.8% (active). The growth in the experiment on COLO 205 colon is -80.2% (active); with DU-145 prostate, 8.38% (active); in the experiment with K-562 leukemia, -18.4% (active); in the experiment on MDA-MB-231 breast, -18% (active); in the experiment on RXF 393 renal it was -6.08% (active); in the experiment with SF-268 CNS it was -72.7% (active). Besides, the growth with SF-295 CNS is -40.3% (active); in the experiment with SF-539 CNS it was -47.8% (active); in the experiment on UACC-257 melanoma it was -39.2% (active); with M14 melanoma, -84.2% (active).

For the compound `CCCCCCCCC(=O)OCCCC(CCC(CCC1CCCO1)OC(=O)CCCCCCCC)OC(=O)CCCCCCCC` (stereo unspecified), the growth with NCI-H23 lung was 104%; in the experiment on NCI-H226 lung it was 104%; with HOP-62 NSCLC, 95.6%; in the experiment on NCI-H460 lung it was 111%; with NCI-H522 lung it was 70.8%; in the experiment with A549/ATCC NSCLC, 104%. The growth was 97% in the experiment with 786-0 renal; 111% in the experiment with COLO 205 colon; 106% with DU-145 prostate; 115% in the experiment with K-562 leukemia; 109% in the experiment on MALME-3M melanoma; 107% in the experiment on RXF 393 renal. Besides, the growth in the experiment with SF-268 CNS was 95.7%; in the experiment on SF-295 CNS it was 94.4%; with SF-539 CNS, 97.3%; with UACC-257 melanoma, 99.9%; in the experiment on M14 melanoma, 111%.

For `Cc1nnc(N/N=C/c2ccc([N+](=O)[O-])o2)[nH]c1=O`, the growth with NCI-H23 lung is 22.6%; with NCI-H226 lung it was 16.2%; with HOP-62 NSCLC, 11.3%; in the experiment on NCI-H460 lung, 11.3%; in the experiment with NCI-H522 lung it was 17.1%; with A549/ATCC NSCLC, 28.5%. In addition, the growth with 786-0 renal is 14.9%; in the experiment on COLO 205 colon, -56.5% (active); in the experiment with DU-145 prostate, 19.4%; in the experiment with K-562 leukemia, 10.7%; in the experiment on MALME-3M melanoma it was -30.8% (active); in the experiment on MDA-MB-231 breast it was 28.7%. Moreover, the growth in the experiment on SF-268 CNS was 19.4%; in the experiment with SF-295 CNS it was -40.4% (active); with SF-539 CNS it was -8.83% (active); in the experiment on UACC-257 melanoma, 33.5%; in the experiment with M14 melanoma, 26.2%.

As to `O=C1C=C(Cl)C(=O)c2ccccc21`, the growth in the experiment on NCI-H23 lung is 99.6%; in the experiment on NCI-H322M lung it was 88.8%; in the experiment with HOP-62 NSCLC, 84.5%; in the experiment with NCI-H460 lung it was 101%; in the experiment with NCI-H522 lung, 11%; with 786-0 renal it was 110%. For the same compound, the growth was 93.2% in the experiment with COLO 205 colon; 118% in the experiment on DU-145 prostate; 24.2% in the experiment with K-562 leukemia; 85.1% in the experiment with MALME-3M melanoma; 69.1% in the experiment on MDA-MB-231 breast; 93.2% in the experiment with SF-268 CNS. Besides, the growth with SF-295 CNS was 97.4%; in the experiment on SF-539 CNS, 109%; in the experiment on UACC-257 melanoma it was 96.2%; with M14 melanoma, 107%.

With `CCCCCCCCCCCCCCCCSC(=NCC)NCC`, the growth is 39.4% in the experiment on NCI-H23 lung; 85.7% in the experiment with NCI-H226 lung; 25.9% in the experiment with HOP-62 NSCLC; -83.9% (active) in the experiment on NCI-H460 lung; 23.5% in the experiment on NCI-H522 lung; -19.9% (active) with A549/ATCC NSCLC. Besides, the growth with 786-0 renal was 11.1%; in the experiment with COLO 205 colon, -98.7% (active); in the experiment on DU-145 prostate, 36%; in the experiment on K-562 leukemia, -59.8% (active); in the experiment with MDA-MB-231 breast it was -18.4% (active); in the experiment on RXF 393 renal, 6.55% (active). In addition, the growth in the experiment with SF-268 CNS is 39.5%; in the experiment with SF-539 CNS, 32.8%; in the experiment on UACC-257 melanoma, -12.4% (active); in the experiment on M14 melanoma, -49.8% (active).

As to `C/C(=N/NC(N)=S)c1ccc(C)cc1`, the growth in the experiment on NCI-H23 lung was 95.4%; in the experiment on NCI-H226 lung, 83.5%; with HOP-62 NSCLC, 87.8%; in the experiment with NCI-H460 lung it was 100%; in the experiment with NCI-H522 lung it was 94.5%; with A549/ATCC NSCLC it was 87.6%. Besides, the growth in the experiment on 786-0 renal was 101%; with COLO 205 colon, 99.1%; in the experiment on DU-145 prostate, 100%; in the experiment on K-562 leukemia it was 58%; in the experiment on MALME-3M melanoma, 102%; with MDA-MB-231 breast it was 97.4%. For the same compound, the growth is 97.4% with RXF 393 renal; 98.7% with SF-268 CNS; 93.3% with SF-295 CNS; 100% in the experiment with SF-539 CNS; 89.2% in the experiment with UACC-257 melanoma; 82.7% in the experiment with M14 melanoma.

As for `CCOc1ccc2c(c1)/C(=C\C=C\C1CC(C)C3CC(OCC)CCC3N1CC)CC(C)N2CC` (stereo unspecified), the growth with NCI-H23 lung was 14.5%; in the experiment on NCI-H226 lung, 18.1%; with HOP-62 NSCLC it was 11.6%; with NCI-H460 lung it was 8.11% (active); in the experiment on NCI-H522 lung, -19.3% (active); in the experiment with A549/ATCC NSCLC it was 4.18% (active). The growth is 10.3% in the experiment with 786-0 renal; -46.7% (active) in the experiment on COLO 205 colon; 14.8% in the experiment with DU-145 prostate; 4.61% (active) with K-562 leukemia; -30.1% (active) in the experiment with MALME-3M melanoma; 13.6% with MDA-MB-231 breast. For the same compound, the growth is 21.7% in the experiment on SF-268 CNS, 19.5% with SF-539 CNS, -25.2% (active) with UACC-257 melanoma and 14.9% with M14 melanoma.

As to `COC(=O)Nc1nc2ccc(C3(c4ccc(F)cc4)OCCO3)cc2[nH]1`, the growth was 47.4% in the experiment with NCI-H23 lung; 63.9% in the experiment with NCI-H226 lung; 35.8% in the experiment with HOP-62 NSCLC; 10.4% in the experiment with NCI-H460 lung; -37.2% (active) in the experiment with NCI-H522 lung; 21.7% with A549/ATCC NSCLC. Further, the growth in the experiment on 786-0 renal was 51%; in the experiment with COLO 205 colon, 0.171% (active); with DU-145 prostate it was 12.2%; in the experiment with K-562 leukemia, 9.31% (active); with MALME-3M melanoma, 31.1%; with MDA-MB-231 breast it was 30.3%. The growth was 0.251% (active) with RXF 393 renal; 50.5% in the experiment with SF-268 CNS; 4.04% (active) in the experiment on SF-295 CNS; -13.9% (active) in the experiment on SF-539 CNS; 45.5% in the experiment on UACC-257 melanoma; 23.3% with M14 melanoma.

Source of the values: PubChem BioAssay (NCI).
